# Laboratory results reported in ChEMBL document CHEMBL4296182, “CO-ADD screening of NIH NCI Diversity Set V”.
# For part of these data: Entries with a potency or affinity are not part of this list.
# How the values were obtained:
# Staphylococcus aureus = experiment: Antibacterial activity against Staphylococcus aureus MRSA ATCC 43300 (CO-ADD:GP_020); MIC in CAMBH media using NBS plates, by Resazurin F(560/590); format: functional; details: Concentration 20 uM, ASSAY_TEST Inhibition of Bacterial Growth, detection method Resazurin, Fluorescence (ex560/em590), MEDIA CAMHB, plate type 384well, CORNING #3640, time 18 hr
# Acinetobacter baumannii = experiment: Antibacterial activity against Acinetobacter baumannii ATCC 19606 (CO-ADD:GN_034); MIC in CAMBH media using NBS plates, by Resazurin F(560/590); format: functional; details: Concentration 20 uM, ASSAY_TEST Inhibition of Bacterial Growth, detection method Resazurin, Fluorescence (ex560/em590), MEDIA CAMHB, plate type 384well, CORNING #3640, time 18 hr
# Escherichia coli = experiment: Antibacterial activity against Escherichia coli ATCC 25922 (CO-ADD:GN_001); MIC in CAMBH media using NBS plates, by Resazurin F(560/590); format: functional; details: Concentration 20 uM, ASSAY_TEST Inhibition of Bacterial Growth, detection method Resazurin, Fluorescence (ex560/em590), MEDIA CAMHB, plate type 384well, CORNING #3640, time 18 hr
# Klebsiella pneumoniae = details: Concentration 20 uM; ASSAY_TEST Inhibition of Bacterial Growth; detection method Absorption (OD600); MEDIA CAMHB; plate type 384well; NBS; CORNING #3640; time 18 hr
# Candida albicans = details: 20 µM
# Cryptococcus neoformans = details: Concentration 20 uM; ASSAY_TEST Inhibition of Fungal Growth; detection method Resazurin; Absorption (OD600-OD570); plate type 384well; NBS; CORNING #3640
SMILES,Inhibition (Staphylococcus aureus) [%],Inhibition (Acinetobacter baumannii) [%],Inhibition (Escherichia coli) [%],Inhibition (Klebsiella pneumoniae) [%],Inhibition (Candida albicans) [%],Inhibition (Cryptococcus neoformans) [%]
NC(=S)N/N=C/c1cc(-c2cccc(N)c2)ccn1,-5.52,27.53,11.56,45.35,1.87,-12.06
COc1ccc(NC(=O)c2cc3ccc4c5ccccc5[nH]c4c3cc2O)cc1,16.09,5.56,1.69,7.19,-5.12,1.29
Cc1ccc(Nc2nnc(S)s2)cc1F,-5.24,-6.73,5.51,11.86,12.1,17.67
C(=C\c1ccccn1)/c1ccccn1,-7.74,-5.17,-19.26,9.47,4.3,26.47
CN(CCC#N)c1ccc(/C=C(\C#N)c2cccc(C(F)(F)F)c2)cc1,-1.81,5.38,-0.01,0.85,3.04,-3.8
COc1ccc(/C=C2/CCOC2=O)cc1,-2.28,-9.37,12.04,6.07,3.59,-15.8
O=C(C(Cl)Cl)N1CC2CCC(CC2)C1,-8.6,7.03,-13.8,1.03,-0.88,23.84
COC1=CC(C)C2CC3OC(O)CC4C(C)=C(OC)C(=O)C(C2(C)C1=O)C34C (configuration not stated),7.24,8.28,-3.89,9.99,3.92,7.39
Sc1cnnc2ccccc12,-0.57,-12.95,-15.13,9.37,6.56,22.39
CC(C)(C)C1=NN=C2c3ccccc3C(=O)C21 (configuration not stated),-4.27,3.03,-6.26,1.25,5.03,-9.6
OC1(Cc2ccccc2)CCNCC1,8.09,-10.57,6.88,12.17,7.54,-0.07
CN1CCN(C(=O)Nc2ccc([N+](=O)[O-])cc2)CC1,7.33,6.21,0.54,6.75,1.28,-7.02
CC1=NC2=CC=CC3=NC(C(Cl)(Cl)Cl)=NC(=N1)N23,-3.19,10.22,9.49,11.94,1.15,-10.05
COC(=O)C(=Cc1ccccc1[N+](=O)[O-])C(=O)OC,-1.4,-8.17,9.13,10.58,9.98,-18.32
c1ccc(CSc2nnc3c4ccccc4c4ccccc4c3n2)cc1,-1.68,11.2,0.12,1.09,5.6,-12.52
[O-]/[N+](=C\c1ccccc1)CC1(O)CCCCC1,12.91,10.28,21.78,2.39,5.54,9.39
CC(=O)OCc1cc(-c2nc3ccccc3nc2O)nn1-c1ccc(Cl)cc1,8.25,12.91,-18.97,4.82,4.91,44.96
CCCOc1ccc(-c2nc(-c3ccc([N+](=O)[O-])cc3)cs2)cc1,9.47,16.16,3.67,10.79,5.94,-3.16
CC1(C)N=C(N)N=C(N)N1c1ccc(OCCCOc2ccccc2)c(Cl)c1.CCS(=O)(=O)O,10.6,-13.57,15.29,12.4,-0.44,-3.49
Nc1o[nH]c(=O)c1C1CCCCC1,7.44,-3.3,16.54,10.69,1.7,-0.63
Cc1c(C#N)c2n(c1C)CCCC(=O)N2,39.05,3.89,19.57,7.55,10.6,5.76
CCOC(=O)c1c(N)ssc1=S,5.44,2.94,-3.33,23.27,10.5,-3.18
